Source: PubChem BioAssay (NCATS)
Results filed as inconclusive are left out. Calls of active or inactive are those of the source. Calls come from the whole dose curve; as a rule, active = well fitted curve in the direction sought with a large enough effect; inconclusive = small, poorly fitted or top-dose-only effect, or another doubt; inactive = no such curve, though single readings can be large; an effect the other way counts as inactive or inconclusive.

How the values were obtained:
[1] = test system: NIH3T3; assay: Cytotoxic Profiling of Annotated Libraries Using Quantitative High-Throughput Screening (AID 1296008); settings: Five cell lines viability, CellTiter-Glo ATP luminescence, 48-72 h; stronger effect = lower value; note: nearly all actives have a fitted effect of over 60% in size
Procedure, shortened: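 Compounds were pin-transferred onto cells and incubated 48 or 72 hr at 37 degree Celsius, 95% humidity. CellTiter-Glo was added, plates sat 10 min at room temperature, then ATP-coupled luminescence was imaged as the viability read-out.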

[2] = test system: HEK293T; assay: qHTS assay to identify novel small-molecules to repurpose for Merkel cell carcinoma treatment (AID 1296009); settings: MCC and control cell lines, CellTiter-Glo viability, 72 h; at 44.8 µM (top of the series) unless noted; note: nearly all actives have a fitted effect of over 60% in size
Procedure, shortened: (§1)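 Cells exposed to NPC (8-point) and MIPE (11-point) compound dilutions for 72 hr at 37 degree celsius; viability read by CellTiter-Glo luminescence, normalized to no-cell and DMSO in-plate controls.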

[3] = test system: MCC-13; assay: as above; settings: MCC and control cell lines, CellTiter-Glo viability, 72 h; series mostly up to 46 µM
Procedure, shortened: as §1

[4] = test system: MCC-26; assay: as above; settings: MCC and control cell lines, CellTiter-Glo viability, 72 h; series mostly up to 46 µM
Procedure, shortened: as §1

[5] = test system: MKL-1; assay: as above; settings: MCC and control cell lines, CellTiter-Glo viability, 72 h; series mostly up to 46 µM
Procedure, shortened: as §1

[6] = test system: MKL-2; assay: as above; settings: MCC and control cell lines, CellTiter-Glo viability, 72 h; series mostly up to 46 µM
Procedure, shortened: as §1

[7] = test system: UISO; assay: as above; settings: MCC and control cell lines, CellTiter-Glo viability, 72 h; series mostly up to 46 µM
Procedure, shortened: as §1

[8] = test system: WaGa; assay: as above; settings: MCC and control cell lines, CellTiter-Glo viability, 72 h; series mostly up to 46 µM
Procedure, shortened: as §1

[9] = test system: C33A; assay: Primary qHTS to identify gynecologic anti-cancer compounds using libraries of approved drugs and bioactive compounds (AID 1345084); settings: Gynecologic cancer cell panel viability, ATPlite luminescence, 48 h; series mostly up to 57.5 µM; note: nearly all actives have a fitted effect of over 55% in size
Procedure, shortened: (§2)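 Cytotoxicity screen measuring ATP content by luciferase luminescence. Each compound is applied at five concentrations for 48 h at 37 C with 5% CO2.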

[10] = test system: CAOV3; assay: as above; settings: Gynecologic cancer cell panel viability, ATPlite luminescence, 48 h; series mostly up to 57.5 µM
Procedure, shortened: as §2

[11] = test system: CASKI; assay: as above; settings: Gynecologic cancer cell panel viability, ATPlite luminescence, 48 h; series mostly up to 57.5 µM
Procedure, shortened: as §2

[12] = test system: Es-2; assay: as above; settings: Gynecologic cancer cell panel viability, ATPlite luminescence, 48 h; series mostly up to 57.5 µM
Procedure, shortened: as §2

[13] = test system: HeLa; assay: as above; settings: Gynecologic cancer cell panel viability, ATPlite luminescence, 48 h; series mostly up to 57.5 µM
Procedure, shortened: as §2

[14] = test system: Hek293T; assay: as above; settings: Gynecologic cancer cell panel viability, ATPlite luminescence, 48 h, control line for the selectivity index; series mostly up to 57.5 µM
Procedure, shortened: as §2

[15] = test system: JEG-3; assay: as above; settings: Gynecologic cancer cell panel viability, ATPlite luminescence, 48 h; series mostly up to 57.5 µM
Procedure, shortened: as §2

[16] = test system: OV90; assay: as above; settings: Gynecologic cancer cell panel viability, ATPlite luminescence, 48 h; series mostly up to 57.5 µM
Procedure, shortened: as §2

[17] = test system: PA-1; assay: as above; settings: Gynecologic cancer cell panel viability, ATPlite luminescence, 48 h; series mostly up to 57.5 µM
Procedure, shortened: as §2

[18] = test system: SKOV3; assay: as above; settings: Gynecologic cancer cell panel viability, ATPlite luminescence, 48 h; series mostly up to 57.5 µM
Procedure, shortened: as §2

[19] = test system: HACAT; assay: qHTS assay to identify novel small-molecules to repurpose for Merkel cell carcinoma treatment (AID 1296009); settings: MCC and control cell lines, CellTiter-Glo viability, 72 h; at 44.8 µM (top of the series) unless noted; note: nearly all actives have a fitted effect of over 60% in size
Procedure, shortened: as §1

[20] = test system: NIH3T3; assay: as above; settings: MCC and control cell lines, CellTiter-Glo viability, 72 h; at 44.8 µM (top of the series) unless noted
Procedure, shortened: as §1
% is set by controls: 0 for no effect and ±100 for the full control effect.

O=C(O)c1ccccc1C(=O)Nc1ccc(S(=O)(=O)Nc2nccs2)cc1
inactive: max response [1] -7.95% | outcome [2] | outcome [3] | outcome [4] | outcome [5] | outcome [6] | outcome [7] | outcome [8] | outcome [9] | outcome [10] | outcome [11] | outcome [12] | outcome [13] | outcome [14] | outcome [15] | Potency [16] | outcome [17] | outcome [18]

O=C(O)CCCc1ccccc1
inactive: max response [1] -2.38% | outcome [2] | outcome [3] | outcome [4] | outcome [5] | outcome [6] | outcome [7] | outcome [8] | outcome [9] | outcome [10] | outcome [11] | outcome [12] | outcome [13] | outcome [14] | outcome [15] | Potency [16] | outcome [17] | outcome [18]

CC(=O)Nc1cccc(O)c1
inactive: max response [1] 0.534% | outcome [19] | outcome [3] | outcome [5] | outcome [6] | outcome [7] | outcome [8] | outcome [9] | outcome [10] | outcome [11] | outcome [12] | outcome [13] | outcome [14] | outcome [15] | Potency [16] | outcome [17] | outcome [18]

NS(=O)(=O)c1ccc(C(=O)O)cc1
inactive: max response [1] 1.17% | outcome [19] | outcome [3] | outcome [5] | outcome [6] | outcome [7] | outcome [8] | outcome [9] | outcome [10] | outcome [11] | outcome [12] | outcome [13] | outcome [14] | outcome [15] | Potency [16] | outcome [17] | outcome [18]

O=C(Cn1ccnc1[N+](=O)[O-])NCCO
inactive: max response [1] 4.22% | outcome [2] | outcome [3] | outcome [4] | outcome [5] | outcome [6] | outcome [7] | outcome [8] | outcome [9] | outcome [10] | outcome [11] | outcome [12] | outcome [13] | outcome [14] | outcome [15] | Potency [16] | outcome [17] | outcome [18]

Cc1c(N(C)C)c(=O)n(-c2ccccc2)n1C
inactive: max response [1] 4.65% | outcome [19] | outcome [3] | outcome [5] | outcome [6] | outcome [7] | outcome [8] | outcome [9] | outcome [10] | outcome [11] | outcome [12] | outcome [13] | outcome [14] | outcome [15] | Potency [16] | outcome [17] | outcome [18]

CC(C)=CCC/C(C)=C/CO
inactive: max response [1] -13.7% | outcome [2] | outcome [3] | outcome [4] | outcome [5] | outcome [6] | outcome [7] | outcome [8] | outcome [9] | outcome [10] | outcome [11] | outcome [12] | outcome [13] | outcome [14] | outcome [15] | Potency [16] | outcome [17] | outcome [18]

C[C@]1(Cn2ccnn2)[C@H](C(=O)O)N2C(=O)C[C@H]2S1(=O)=O
inactive: max response [1] -0.883% | outcome [2] | outcome [3] | outcome [4] | outcome [5] | outcome [6] | outcome [7] | outcome [8] | outcome [9] | outcome [10] | outcome [11] | outcome [12] | outcome [13] | outcome [14] | outcome [15] | Potency [16] | outcome [17] | outcome [18]

NNC(=O)CP(=O)(c1ccccc1)c1ccccc1
inactive: max response [1] -3.5% | outcome [19] | outcome [3] | outcome [5] | outcome [6] | outcome [7] | outcome [8] | outcome [9] | outcome [11] | outcome [12] | outcome [13] | outcome [14] | outcome [15] | Potency [16] | outcome [17] | outcome [18]

CC(=O)Nc1ccc(OCCOCCOc2ccc(NC(C)=O)cc2)cc1
inactive: max response [1] 4.13% | outcome [2] | outcome [3] | outcome [4] | outcome [5] | outcome [6] | outcome [7] | outcome [8] | outcome [9] | outcome [10] | outcome [11] | outcome [12] | outcome [13] | outcome [14] | outcome [15] | Potency [16] | outcome [17]

C[N+](C)(C)CC[N+]1(C)Cc2c(Cl)c(Cl)c(Cl)c(Cl)c2C1
inactive: max response [1] 3.9% | outcome [2] | outcome [3] | outcome [4] | outcome [5] | outcome [6] | outcome [7] | outcome [8] | outcome [9] | outcome [10] | outcome [11] | outcome [12] | outcome [13] | outcome [14] | outcome [15] | Potency [16] | outcome [17] | outcome [18]

COc1ccc(C(=O)N2CCN(CC(=O)N3CCOCC3)CC2)cc1
inactive: outcome [1] | outcome [19] | outcome [3] | outcome [5] | outcome [6] | outcome [20] | outcome [7] | outcome [8] | outcome [9] | outcome [11] | outcome [12] | outcome [13] | outcome [14] | outcome [15] | Potency [16] | outcome [17] | outcome [18]

CCN(CC)S(=O)(=O)c1ccc(C(=O)O)cc1
inactive: max response [1] -6.52% | outcome [2] | outcome [3] | outcome [4] | outcome [5] | outcome [6] | outcome [7] | outcome [8] | outcome [9] | outcome [10] | outcome [11] | outcome [12] | outcome [13] | outcome [14] | outcome [15] | Potency [16] | outcome [17] | outcome [18]

O=S1(=O)OC(c2ccc(O)cc2)(c2ccc(O)cc2)c2ccccc21
inactive: outcome [1] | outcome [19] | outcome [3] | outcome [5] | outcome [6] | outcome [20] | outcome [7] | outcome [8] | outcome [9] | outcome [10] | outcome [11] | outcome [12] | outcome [13] | outcome [14] | outcome [15] | Potency [16] | outcome [17] | outcome [18]
